{"source": "PubChem BioAssay (NCI)", "note": "Where “and” joins values, the source holds several entries; their conditions need not be identical. Equal values may be shown once. The panel holds about 83,000 compounds, 20% with a hit somewhere; the sample as a whole holds those more often.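 Values shown are percent growth following 48 h exposure of cells in 96-well plates to a single concentration of compound; below 10 was considered active.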 Calls of active or inactive are those of the source.", "data": [{"test_system": "HL-60(TB) leukemia", "test": "NCI-60 one-dose screen, 48 h (100 = growth as untreated, 0 = no growth, -100 = all killed)", "settings": "10 µM unless noted", "values": [{"compound": "Cn1c(-c2nonc2NC(=O)c2ccc(F)cc2)nc2ccccc21", "growth": "-30.1% (active)"}, {"compound": "COc1cccc(CC(C)=C(c2ccc(OCCN(C)C)cc2)c2ccc(OCCN(C)C)cc2)c1", "growth": "-62.5% (active)"}, {"compound": "Nc1nc2c3ccncc3cc(-c3cccc(Cl)c3)c2c2cnccc12", "growth": "6.71% (active)"}, {"compound": "C#Cc1ccccc1NC(=O)c1sc2nc3c(cc2c1N)CCCCC3", "growth": "99.7% (inactive)"}, {"compound": "CCCCCCCCCCCC(=O)OCCNC(=O)C[n+]1ccccc1", "growth": "100% (inactive)"}, {"compound": "C=C1CC[C@@H]2[C@](C)(COC(C)=O)[C@H](OC(C)=O)CC[C@@]2(C)[C@@H]1CC(Nc1ccc(S(=O)(=O)Nc2cc(C)on2)cc1)C1=CCOC1=O", "note": "(some centres undefined)", "growth": "-2.05% (active)"}, {"compound": "O=C1C(=O)c2ccccc2C(O)=C1CCCc1ccc(C2CCCCCC2)cc1", "growth": "45.6% (inactive)"}, {"compound": "O=C(Nc1ccc(Nc2ccncc2)cc1)c1ccc(Nc2ccnc3ccc([N+](=O)[O-])cc23)cc1[N+](=O)[O-]", "growth": "88.8% (inactive)"}, {"compound": "COc1ccc(C(c2cc(OC)c(OC)c(OC)c2)N2CCN(c3ccccc3)CC2)cc1", "note": "(centres undefined)", "growth": "67.1% (inactive)"}, {"compound": "Oc1c(Cl)cc(Cl)c2ccc(Cn3cc(-c4ccc(C(F)(F)F)cc4)nn3)nc12", "growth": "-24.9% (active)"}, {"compound": "O=C(O)C1C2C=CC(C2)C1C(=O)O", "note": "(centres undefined)", "growth": "25.8% (inactive) and 104% (inactive)"}, {"compound": "CC(C)(O)C1CCCN1C(=O)c1ccccc1I", "note": "(centres undefined)", "growth": "89.3% (inactive)"}, {"compound": "CCCCCCCCCCCCCC(=O)Oc1ccc[nH]c1=O", "growth": "97.1% (inactive)"}, {"compound": "O=C(O)c1ccc(-n2cc(/C=N/Nc3ccc(F)cc3)c(-c3cc4ccccc4oc3=O)n2)cc1", "growth": "6.08% (active)"}]}]}
